# Assay results published in PubChem BioAssay (NCATS).
# Unmarked numbers belong to inactive results. Records with an inconclusive call do not appear. The source made the active and inactive calls. Unless noted, calls come from the whole dose curve; as a rule, active = well fitted curve in the direction sought with a large enough effect; inconclusive = small, poorly fitted or top-dose-only effect, or another doubt; inactive = no such curve, though single readings can be large; an effect the other way counts as inactive or inconclusive.
# Legend:
# [1] = target: Cytochrome P450 3A4 (Homo sapiens) (UniProt P08684); assay: qHTS Assay for Activators of Cytochrome P450 3A4 (AID 885); note: nearly all actives have a fitted effect of over 65% in size
# Method in brief: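 Quantitative HTS format: compounds preincubated with 20nM human CYP3A4 and Luciferin-PPXE substrate at KM, reaction started by NADPH regeneration, stopped after 60 min, luciferase luminescence read 20 min later.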
# [2] = target: Cytochrome P450 2C19 (Homo sapiens) (UniProt P33261); assay: qHTS Assay for Inhibitors and Substrates of Cytochrome P450 2C19 (AID 899); note: nearly all actives have a fitted effect of over 60% in size; note: potency is the fitted concentration of half-maximal effect
# Method in brief: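 Human CYP2C19 (5nM) with Luciferin-H EGE at 10uM (its KM) in 50mM KPO4 was preincubated with compound for 10 min at 37C. NADPH regeneration started a 60 min 37C reaction. Luciferin was read by luminescence, normalized to 57uM ketoconazole.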
# [3] = qHTS Assay for Identification of Small Molecule Agonists for Hypoxia Response Element Signaling Pathway (AID 914; active = well fitted activation curve with a large enough effect in the signal ratio, with a control signal flat, not every such curve was filed as active; the % refers to the signal ratio; note: % of control where 0% means no effect); conditions: ME-180 (cervical carcinoma) HRE-bla reporter, beta-lactamase ratio, CoCl2, 17 h; hits give high values
# Method in brief: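 Positive modulation of EC50 CoCl2-induced hypoxia response element signaling is measured in ME-180 cells with a beta-lactamase reporter. Compounds are titrated, incubation runs 17 hours, and %Activity derives from the blue/green ratio.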
# [4] = target: Cytochrome P450 2D6 (Homo sapiens) (UniProt P10635); assay: qHTS Assay for Inhibitors and Substrates of Cytochrome P450 2D6 (AID 891); note: nearly all actives have a fitted effect of over 60% in size; note: potency is the fitted concentration of half-maximal effect
# Method in brief: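 Human CYP2D6 (5 nM) with 30 uM Luciferin-ME EGE (at Km) in 100 mM KPO4, compound preincubated 10 min, then NADPH regeneration system for 60 min at room temperature. Luciferin read by luminescence; normalized to 1.43 uM quinidine.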
# [5] = Confirmation and Secondary Assay for Modulators of Hemoglobin Beta Chain Splicing at IVS2 654 locus (AID 910);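 note: per-well total GFP intensity by laser scanning cytometry after 2-day treatment; % of control where 0% means no effect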
# Method in brief: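 HeLa cells stably carrying EGFP interrupted by mutant beta-globin IVS2-654 intron (CMV-driven) were treated with compound for 2 days at 37C; corrected splicing was scored as total peak GFP intensity per well (488 nm excitation, 500-520 nm emission).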
# [6] = Confirmation and Secondary Assay for Modulators of Hemoglobin Beta Chain Splicing at IVS2 705 locus (AID 930);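 note: HeLa cells stably expressing the EGFP-705 splicing reporter; GFP fluorescence per well restored by corrected splicing of the IVS2-705 intron in EGFP; series mostly up to about 46 µM; % of control where 0% means no effect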
# Method in brief: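 First, HeLa EGFP-705 cells are seeded at 500/well in Optimem with 2% FCS and left overnight. Next, compound or DMSO is added for 2 days. Finally wells are laser-scanned and total peak GFP intensity scored.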
# Chain of Cytochrome P450 2C19 (Homo sapiens) (P33261 whole entry, looked up): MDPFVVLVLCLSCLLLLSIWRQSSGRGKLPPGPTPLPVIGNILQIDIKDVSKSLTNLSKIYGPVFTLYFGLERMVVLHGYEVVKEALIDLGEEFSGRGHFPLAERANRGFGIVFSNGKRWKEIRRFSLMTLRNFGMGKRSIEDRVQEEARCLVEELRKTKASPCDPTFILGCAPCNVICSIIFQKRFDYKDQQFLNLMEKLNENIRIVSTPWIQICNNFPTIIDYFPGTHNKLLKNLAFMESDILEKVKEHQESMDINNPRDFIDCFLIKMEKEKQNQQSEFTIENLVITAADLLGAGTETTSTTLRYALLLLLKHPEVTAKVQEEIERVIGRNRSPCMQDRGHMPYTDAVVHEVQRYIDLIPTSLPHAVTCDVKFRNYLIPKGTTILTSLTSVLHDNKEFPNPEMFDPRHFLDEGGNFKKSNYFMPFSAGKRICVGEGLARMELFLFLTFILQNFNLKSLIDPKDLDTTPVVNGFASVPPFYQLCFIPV
# Chain of Cytochrome P450 3A4 (Homo sapiens) (P08684 whole entry, looked up): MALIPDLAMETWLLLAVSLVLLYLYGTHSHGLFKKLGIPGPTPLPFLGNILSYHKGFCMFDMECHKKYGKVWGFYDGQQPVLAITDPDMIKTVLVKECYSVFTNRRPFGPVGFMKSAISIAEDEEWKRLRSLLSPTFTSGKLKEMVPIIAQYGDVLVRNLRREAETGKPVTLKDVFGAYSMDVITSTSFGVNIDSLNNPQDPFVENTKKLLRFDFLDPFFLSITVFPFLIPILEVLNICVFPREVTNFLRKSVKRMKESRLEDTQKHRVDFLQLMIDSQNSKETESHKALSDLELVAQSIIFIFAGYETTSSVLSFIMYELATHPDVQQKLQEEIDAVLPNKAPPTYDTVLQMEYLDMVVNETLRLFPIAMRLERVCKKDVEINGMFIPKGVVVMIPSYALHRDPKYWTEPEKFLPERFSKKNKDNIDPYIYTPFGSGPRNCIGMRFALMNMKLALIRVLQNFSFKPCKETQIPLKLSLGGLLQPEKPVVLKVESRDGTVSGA
# Chain of Cytochrome P450 2D6 (Homo sapiens) (P10635 whole entry, looked up): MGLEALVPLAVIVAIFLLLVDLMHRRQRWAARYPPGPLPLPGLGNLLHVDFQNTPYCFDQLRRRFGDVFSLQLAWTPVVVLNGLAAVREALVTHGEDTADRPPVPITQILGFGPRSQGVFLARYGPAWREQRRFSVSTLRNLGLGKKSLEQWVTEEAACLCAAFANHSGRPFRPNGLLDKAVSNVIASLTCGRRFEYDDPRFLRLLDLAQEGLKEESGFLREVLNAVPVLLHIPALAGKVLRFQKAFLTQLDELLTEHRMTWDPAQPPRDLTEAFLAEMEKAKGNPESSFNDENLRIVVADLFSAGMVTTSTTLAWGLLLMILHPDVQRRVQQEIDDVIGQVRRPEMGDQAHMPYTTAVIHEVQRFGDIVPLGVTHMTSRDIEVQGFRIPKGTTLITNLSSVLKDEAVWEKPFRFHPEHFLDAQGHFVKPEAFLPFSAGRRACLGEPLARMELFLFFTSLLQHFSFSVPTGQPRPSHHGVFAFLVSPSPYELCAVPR
structure (smiles),measurement,setting,value
CO[C@@H]1COC(=O)C/C=C\[C@H](C)COC(=O)[C@H](Cc2ccccc2)NC(=O)C/C=C\[C@H]1C,"activity change, positive = activation",[1],-56.6% [at 11.4 µM]
same,Potency,[2],2510 nM (active)
C/C(CCN1CCc2nc(-c3ccccc3)c(-c3ccccc3)cc2C1)=N\O[C@@H](C)CN1CCCc2nc(C)c(C)cc21,"activity change, positive = activation",[1],-58.8% [at 11.4 µM]
same,activation,[3],24.9%
COC(=O)NC(/C(C(=O)OC)=C(\C)NCc1ccccc1)c1ccc2ccccc2c1 (centres undefined),"activity change, positive = activation",[1],-55.9% [at 11.4 µM]
same,Potency,[4],2000 nM (active)
same,Potency,[2],63.1 nM (active)
O=C1[C@@H]2[C@H]3[C@H](O)[C@H](O)C/C(=N/OC[C@@H](O)COCc4ccco4)[C@@H]3CC[C@H]2C(=O)N1c1ccc(F)cc1F,"activity change, positive = activation",[1],-48.8% [at 11.4 µM]
same,Potency,[2],inactive
CCC12C=C(/C=C/c3ccccc3)C(CC)(C1)C(c1ccccc1)CC2=O (centres undefined),"activity change, positive = activation",[1],-32.8% [at 11.4 µM]
same,Potency,[4],inactive
same,Potency,[2],5010 nM (active)
COc1ccc(-c2coc3c(OC)c(OC)cc(O)c3c2=O)cc1,Potency,[1],inactive
same,outcome,[5],inactive
same,outcome,[6],inactive
C/C=C/OC(=O)NC(c1ccccc1)[C@]1(C(C)=O)CCCC1=O (some centres undefined),"activity change, positive = activation",[1],-53.9% [at 11.4 µM]
same,Potency,[4],inactive
same,Potency,[2],199 nM (active)
CCC[C@@H]1C[C@@]1(CCC)C(NC(=O)OCc1ccccc1)c1ccc(-c2ccccc2)cc1 (some centres undefined),Potency,[1],inactive
same,Potency,[4],7940 nM (active)
same,Potency,[2],1260 nM (active)
CC1CCC2C(=O)N3C(CCC(C)[C@H]3c3cccc(N4CCCC4=O)c3)C(=O)N2C1c1cccc(N2CCCC2=O)c1 (some centres undefined),"activity change, positive = activation",[1],-53.3% [at 11.4 µM]
same,Potency,[4],inactive
same,Potency,[2],inactive
